Assay results from ChEMBL document CHEMBL1157539, “Thousands of chemical starting points for antimalarial lead identification” (Nature, 2010).

Tested on: Plasmodium falciparum
Test: GSK_TCMDC: Inhibition of Plasmodium falciparum 3D7 in whole red blood cells, using parasite LDH activity as an index of growth. Test compounds present at 2uM
Format: functional

Structure (SMILES) | Inhibition [%]
O=C(/C=C/c1ccc(Cl)c(Cl)c1)NCCCCCN1CCC(NC(=O)Nc2ccc(Cl)cc2Cl)CC1 | 91
Cc1nnsc1C(=O)Nc1ccc(-c2cccc(-c3nc4cccc(C)c4[nH]3)c2)cc1 | 98
CC(C)(C)C1CC(=O)CC2C(=O)N(C3CCCCC3)C(=O)C21 (stereo not drawn) | 97

Tested on: Plasmodium falciparum
Test: GSK_TCMDC: Inhibition of Plasmodium falciparum Dd2 in whole red blood cells, using parasite LDH activity as an index of growth. Test compounds present at 2uM
Format: functional

Structure (SMILES) | Inhibition [%]
O=C(Nc1ccc(Cl)cc1)N[C@H]1CCN(CCCCCNC(=O)C2CC2c2ccc(Cl)c(Cl)c2)C1 (stereo partly drawn) | 1
Nc1cccc(CNCc2cccc(-c3cccc(-c4nc5cc(F)ccc5[nH]4)c3)c2)c1.O=C(O)C(F)(F)F | 82
CNCc1ccc(CN(C)c2nc(N)c3cc(OC)c(OC)cc3n2)cc1.O=C(O)C(F)(F)F | 3
CCc1nc2c(N)nc(N)nc2nc1-c1ccc(OC)cc1 | 0
N#Cc1cccc(Nc2nccc(NCC(O)c3ccc(C(F)(F)F)cc3)n2)c1 (stereo not drawn) | 98
O=C(O)C(F)(F)F.O=S(=O)(NCCN1CCCC1)c1ccc(-c2cccc(CNC3Cc4ccccc4C3)c2)s1 | 69
COc1ccc(-c2ccc(NC(=O)c3ccc(Cl)cc3)cc2)cc1CN1CCCN(C)CC1.O=C(O)C(F)(F)F | 61
CC1CN(c2cc(=O)n(Cc3ccc(NC(=O)Nc4ccc(-c5ccccc5)cc4)cc3)cn2)CC(C)N1.O=C(O)C(F)(F)F (stereo not drawn) | 20
COc1ccc(CN2CCCN(Cc3cccc(NC(=O)c4ccc5ccccc5c4)c3)CC2)cc1.O=C(O)C(F)(F)F | 11
O=C(NCc1ccccc1)NC(CCCN1CCC(Oc2cccc(Cl)c2)CC1)c1ccc(Cl)c(Cl)c1 (stereo not drawn) | 57
